Source: PubChem BioAssay
Rows were chosen to be rich in hits. Some 10% of all compounds tested hit in one or more screens of this group.
CCT modulator = changes cytosolic chaperonin activity; purified chaperonin ATPase assay, HTRF ADP detection, 30 min; activity change, % (test concentration not listed), hits read low; hit rate 0.3% among 360,000; AID 651819; in the data active = activity change below about -30%
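TRiC (40 or 20 nM final, by batch activity) in 30 mM Tris pH 7.4, 100 mM KCl, 5 mM MgCl2, 1 mM DTT was treated with compound at 76 uM single dose, then 10 uM ATP, 30 min at 37 °C. ADP was read by HTRF Transcreener.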
PLK1 PBD inh = blocks phosphopeptide binding to human PLK1 polo-box domain; P53350; Plk1 PBD binding of FITC phosphopeptide, fluorescence polarization; Potency, µM, hits mostly inhibitors; hit rate 2.8% among 360,000; also: series mostly up to about 57 µM; nearly all actives have a fitted effect of over 65% in size
Sfp inh = blocks B. subtilis Sfp PPTase activity; Q9F4F7; Biochemical Sfp PPTase activity, qHTS; Potency, µM, hits mostly inhibitors; hit rate 3.5% among 310,000; AID 1490;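 also: the enzyme is Sfp with the accession as filed and its product quenches rhodamine fluorescence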
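After 15 min at room temperature with compound, 15 nM Sfp received 5 uM rhodamine-CoA plus 12.5 uM BHQ-2-ybbR (50 mM Hepes pH 7.6, 10 mM MgCl2). Rate came from the fluorescence difference over 30 min, ex 525/em 598 nm.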
MmCpn inh = M. maripaludis TRiC chaperonin inhibition. hit rate 0.031% among 330,000. Potency, µM (series often up to 76.9 µM), most hits filed as inhibitors. AID 504842. purified Mm-Cpn ATPase, ADP Transcreener TR-FRET; also: nearly all actives have a fitted effect of over 80% in size
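Purified archaeal Mm-CPN (25nM final) preincubated 10 min at 37degC with compound, then 10uM ATP for 30 min at 37degC; ADP measured by HTRF Transcreener TR-FRET; buffer 30 mM TRIS pH 7.4, 100mM KCl, 5mM MgCl2, 1mM DTT.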
VDR inh = inhibitors of human vitamin D receptor | P11473 | VDR-SRC2-3 peptide fluorescence polarization, 2 h | Potency, µM, most hits filed as inhibitors | hit rate 0.93% among 400,000 | AID 504847
Target sequence (P11473 whole entry, looked up): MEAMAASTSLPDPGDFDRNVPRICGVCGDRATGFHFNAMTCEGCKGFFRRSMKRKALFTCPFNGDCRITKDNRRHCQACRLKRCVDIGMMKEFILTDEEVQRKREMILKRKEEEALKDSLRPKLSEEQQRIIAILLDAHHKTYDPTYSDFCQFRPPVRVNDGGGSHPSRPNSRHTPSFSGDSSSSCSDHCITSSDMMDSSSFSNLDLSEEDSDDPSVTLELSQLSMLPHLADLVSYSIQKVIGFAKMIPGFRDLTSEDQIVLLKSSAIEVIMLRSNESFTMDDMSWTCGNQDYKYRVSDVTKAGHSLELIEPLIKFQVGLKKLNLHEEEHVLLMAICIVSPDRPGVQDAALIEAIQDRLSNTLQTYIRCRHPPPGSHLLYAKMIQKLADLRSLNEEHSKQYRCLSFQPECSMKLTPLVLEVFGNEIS
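Inhibition of the VDR/SRC2-3 peptide interaction is quantified by fluorescence polarization. Compounds (23 nl, pintool) incubate with the reagents for 2 hours at ambient room temperature.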
G9a inh = G9a (human) methyltransferase inhibition; Q96KQ7; G9a H3K9 monomethylation, AlphaScreen, 2 h; AID 504332; hit rate 8.8% among 350,000; Potency, µM (doses to about 102 µM), usual class: inhibitors; also: nearly all actives have a fitted effect of over 75% in size
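Signal arises when biotinylated H3K9 peptide, once monomethylated, bridges streptavidin donor and antibody-captured acceptor beads. Enzyme at 20 nM was preincubated 15 min with test compounds; peptide 500 nM and SAM 20 uM then reacted for 2 h.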
Each line names hits and unclear results; the compound was inactive in the other large screens. Unless noted, calls follow the shape of the dose curve; as a rule, active = well fitted curve in the direction sought with a large enough effect; inconclusive = small, poorly fitted or top-dose-only effect, or another doubt; inactive = no such curve, though single readings can be large; an effect the other way counts as inactive or inconclusive.

CC(=O)Nc1ccc(S(=O)(=O)Nc2cccc(-c3ccc(N4CCCCCC4)nn3)c2)cc1	none (no result: CCT modulator, PLK1 PBD inh, Sfp inh, MmCpn inh)
COc1cc(CN2CCC(C(=O)N3CCN(c4ccccc4F)CC3)CC2)cc(OC)c1OC	G9a inh 25.1µM
COc1cccc(CNC(=O)CCNC(=O)N2CCn3c2nc2ccccc23)c1	G9a inh inconclusive
COc1ccc(Nc2cc(C(=O)NCCCN3CCN(c4ccc(OC)cc4)CC3)c3ccccc3n2)cc1	G9a inh 11µM (no result: CCT modulator, PLK1 PBD inh, Sfp inh, MmCpn inh)
COc1ccc(S(=O)(=O)N2CCOCC2)cc1NC(=O)CSc1nnc(N)s1	G9a inh 45µM (no result: Sfp inh)
Cc1ccc(N2CC(NC(=O)CCc3ccccc3)CC2=O)cc1C (stereo unspecified)	none (no result: CCT modulator, PLK1 PBD inh, Sfp inh, MmCpn inh)
COc1cc(C=C2C(=O)c3ccccc3C2=O)cc(OC)c1	PLK1 PBD inh 1.1µM, VDR inh inconclusive (no result: G9a inh)
Cn1ccc2cc(S(=O)(=O)N3CCCC(C(=O)NCc4ccccc4)C3)ccc21 (stereo unspecified)	none (no result: CCT modulator, PLK1 PBD inh, Sfp inh, MmCpn inh)
O=C(CSc1nc(=O)n(Cc2ccco2)c2c1CCC2)NCc1ccccc1	none (no result: CCT modulator, PLK1 PBD inh, Sfp inh, MmCpn inh)
CCN1CCN(C(=O)c2ccccc2NC(=O)c2ccc(Cl)cc2)CC1	G9a inh 45µM
Cc1cccc(OCCN2CCOCC2)c1C	G9a inh inconclusive
Cc1cccc(CNC(=O)c2cccc(NC(=O)N3CCSc4ncccc43)c2)c1	none (no result: CCT modulator, PLK1 PBD inh, Sfp inh, MmCpn inh)
CCC1Oc2ccc(C)cc2N(CC(=O)NCc2ccc(F)cc2)C1=O (stereo unspecified)	none (no result: CCT modulator, PLK1 PBD inh, Sfp inh, MmCpn inh)
CCc1ccc(/C=N/Nc2nn[nH]n2)cc1	G9a inh 10µM
Cc1cc(C)nc(N/N=C/C2=C(N3CCOCC3)C(=C\c3ccc(Cl)cc3)/CC2)n1	PLK1 PBD inh inconclusive, VDR inh inconclusive, G9a inh inconclusive
CNC(C)C#Cc1ccc2sc3cccc(OC)c3c(=O)c2c1 (stereo unspecified)	G9a inh 71µM
CC(C)N1CCc2c(sc(NC(=O)c3ccc4ccccc4c3)c2C(N)=O)C1	none
CCCCNC(=O)C(CC)Sc1nc2sc(C(=O)OC)c(C)c2c(=O)n1N (stereo unspecified)	Sfp inh 50.1µM
CC(C)(C)c1ccc(OC(=O)Nc2ccc(O)c(C(=O)O)c2)cc1	Sfp inh 50µM, G9a inh inconclusive
COc1cccc(-n2sc3c(c2=S)-c2cc(OC)ccc2NC3(C)C)c1	G9a inh inconclusive
Cc1cc(C)c(-c2csc(NC(=O)C3=NN(c4ccccc4)C(=O)CC3)n2)c(C)c1	G9a inh 28µM
CCc1ccc(C2=CC(c3cccc(C)c3)n3c(nc4ccccc43)N2)cc1 (stereo unspecified)	none (no result: CCT modulator, PLK1 PBD inh, Sfp inh, MmCpn inh)
S=c1[nH]nc(Cn2cnc3ccccc32)n1-c1ccccc1	PLK1 PBD inh inconclusive, Sfp inh inconclusive, G9a inh 8.9µM
O=C(N/N=C/c1ccc(N2CCOCC2)cc1)c1ccccc1OCCOc1ccccc1	PLK1 PBD inh 3µM, VDR inh inconclusive
C#CCOCCOCCOCCNc1nc(N2CCN(C(=O)[C@H](Cc3ccc(O)cc3)n3cc([C@@H](N)C(C)CC)nn3)CC2)nc(N2CCN(C(=O)[C@H](Cc3cc4ccccc4[nH]3)n3cc([C@@H](N)C(C)CC)nn3)CC2)n1 (stereo partly specified)	none (no result: MmCpn inh)
COc1ccc(-c2nn[nH]n2)cc1OC	none
